Screens (PubChem BioAssay)
CYP2C9 act: human CYP2C9 activators, primary screen, biochemical, luminescence. AID 1024, 2008. recombinant CYP2C9, luciferin-H conversion; hits give high values; factor 1 = untreated enzyme, 0 = blocked. activation factor at 5 µM. hit rate 1.4% among 96,000. Cytochrome P450 2C9 (Homo sapiens), P11712;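 active means activation factor of 2 or more for CYP2C9 at a 5 µM dose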;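 further: 0 = sulfaphenazole-blocked wells and 1 = vehicle-only wells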
CD11b adhes enh: enhancers of CD11b/CD18 adhesion to fibrinogen, primary screen, K562 cells, luminescence; Integrin beta-2 (Homo sapiens) + Integrin alpha-M (Homo sapiens), P05107+P11215; ATPlite luminescence; activation, % at 10 µM; hit rate 0.07% among 93,000;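 active means 10 µM primary screen giving 50% or more activity, confirmed by 40% or more on retest at that dose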
Target sequence (P05107 whole entry, looked up, other chains not shown): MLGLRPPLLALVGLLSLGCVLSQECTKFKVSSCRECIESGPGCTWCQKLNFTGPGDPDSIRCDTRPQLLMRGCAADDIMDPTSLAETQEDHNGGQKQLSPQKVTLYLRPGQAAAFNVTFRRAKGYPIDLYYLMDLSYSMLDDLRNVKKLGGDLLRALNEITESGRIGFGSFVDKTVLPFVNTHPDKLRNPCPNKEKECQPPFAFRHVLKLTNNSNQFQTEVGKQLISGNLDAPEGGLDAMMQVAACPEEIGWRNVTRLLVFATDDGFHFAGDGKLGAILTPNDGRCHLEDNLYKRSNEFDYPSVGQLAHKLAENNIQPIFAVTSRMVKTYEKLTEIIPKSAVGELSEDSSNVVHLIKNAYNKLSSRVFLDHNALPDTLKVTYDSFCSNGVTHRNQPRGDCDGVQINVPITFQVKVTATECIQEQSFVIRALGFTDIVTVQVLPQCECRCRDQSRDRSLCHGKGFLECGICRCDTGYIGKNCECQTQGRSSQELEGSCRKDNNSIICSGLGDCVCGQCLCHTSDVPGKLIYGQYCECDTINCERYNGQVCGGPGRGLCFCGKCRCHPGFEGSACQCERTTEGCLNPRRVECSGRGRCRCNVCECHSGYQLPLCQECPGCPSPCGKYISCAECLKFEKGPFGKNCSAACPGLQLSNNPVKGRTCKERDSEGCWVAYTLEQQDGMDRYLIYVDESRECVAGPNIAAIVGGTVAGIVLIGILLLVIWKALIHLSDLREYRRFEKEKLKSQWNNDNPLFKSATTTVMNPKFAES
CYP2C19 inhib: blockers of cytochrome P450 2C19 activity – biochemical, luminescence, ADME assay, primary screen; P33261; CYP2C19 Supersomes, luciferin-H EGE luminescence, 30 min; inhibition, % at 5 µM; hit rate 21% among 96,000;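 active means CYP2C19 inhibition above a set limit at 5 µM in the primary screen, cut at about 50% in these data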;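 further: plate controls were negative control wells for no effect and 2.5 mM tranylcypromine positive control for full effect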
CYP2C19 act: human CYP2C19 activators, primary screen, biochemical, luminescence. Cytochrome P450 2C19 (Homo sapiens), P33261. recombinant CYP2C19, luciferin-H EGE luminescence; hits give high values; 0 = fully inhibited enzyme, 1 = untreated enzyme. activation factor at 5 µM. 96,000 tested, under 10 active. AID 1025, 2008;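 active means activation factor of at least 2 at 5 µM in the primary screen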;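 further: 0 = wells with 2.5 mM tranylcypromine and 1 = vehicle-only wells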
CD11b adhes inh: inhibitors of CD11b/CD18 adhesion to fibrinogen, primary screen, K562 cells, luminescence. inhibition, % at 10 µM. Integrin beta-2 (Homo sapiens) + Integrin alpha-M (Homo sapiens), P05107+P11215. ATPlite luminescence; Mn2+ added to activate the integrin. AID 1497, 2009. hit rate 0.54% among 93,000;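 active means primary inhibition of 50% or more at 10 µM, then 40% or more on retest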
CYP2C9 inhib: blockers of cytochrome P450 2C9 activity – biochemical, luminescence, ADME assay, primary screen | hit rate 20% among 96,000 | P11712 | AID 777, 2007 | inhibition, % at 5 µM | CYP2C9 Supersomes, luciferin-H conversion;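 active means blocking of liver enzyme CYP2C9 beyond about 50% at 5 µM, limit read from the data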
* marks the source's active call; other numbers are inactive results; / = no result shown. Hits are enriched below; roughly 28% of the tested compounds scored in any of these assays.

SMILES	CYP2C9 act	CD11b adhes enh	CYP2C19 inhib	CYP2C19 act	CD11b adhes inh	CYP2C9 inhib
N#Cc1ccccc1NC(=O)CSc1nnc(-c2ccc(F)cc2)n1-c1ccccc1	0.5	0.5	63.4*	0.4	9.7	45.1
Cc1nc2cc(N3CCOCC3)c(NC(=O)C3CC3)cc2c(=O)n1Cc1ccccc1	0.7	0.8	15.9	0.8	24.2	28.0
CN1c2cccc3cccc(c23)N(C)C1(C)C	1	/	24.0	0.8	/	-1.8
Cc1c(C(=O)N2c3ccccc3Sc3ccccc32)cccc1[N+](=O)[O-]	/	-1.3	/	/	18.6	/
COc1ccccc1NC(=O)c1ccc(-c2ccc(Br)cc2)o1	1.8	7.8	6.2	0.9	7.3	-77.9
CCCCC(=O)Nc1ccc(C(=O)N2CCN(C)CC2)cc1	1.1	-0.8	2.6	1	-29.6	-8.7
Cc1ccccc1C(=O)Nc1ccc(N2CCOCC2)nc1	1	/	19.8	0.8	/	-0.4
CC(NC(=O)Cc1cccs1)c1ccncc1 (centres undefined)	0.3	-0.4	63.7*	0.4	-4.7	66.0*
O=c1cc(CN2CCN(c3ccccc3)CC2)c2c(ccc3ccccc32)o1	1.2	-2.0	27.2	0.7	5.1	-17.4
O=S(Cc1cc(Sc2ccccc2)nc(-c2ccccc2)n1)c1ccccc1 (centres undefined)	0.1	-3.4	98.1*	0	0.6	94.3*
COCCN(C(=O)Cc1cccs1)C(C(=O)NCc1ccc(OC)cc1)c1ccccc1 (centres undefined)	0.8	-1.9	14.0	0.9	25.1	16.9
Cc1cc(N2CCN(S(=O)(=O)c3ccccc3)CC2)c2ccccc2n1	0.6	5.5	65.4*	0.3	8.3	44.3
CCOc1ccc(-n2c(-c3ccccc3)c[n+]3c2CCCCC3)cc1	/	-3.5	/	/	80.0*	/
O=C(CN1CCN(c2ccccn2)CC1)Nc1ccc(F)cc1	0.3	0.7	61.0*	0.4	-15.9	72.8*
CC(C)C(NC(=O)OCc1ccccc1)C(=O)OCC(=O)NCc1ccco1 (centres undefined)	1	-0.5	26.1	0.7	-19.8	0.6
COC(=O)[C@H](C)NC(=O)NCc1ccco1	1	1.0	-4.7	1	-17.2	-3.8
Cc1ccc(CNC(=O)/C(C#N)=C\c2ccc(N(C)C)cc2)cc1	1	-3.6	-3.5	1	-2.9	1.1
CCOc1ccc(NC(=O)c2ccc(CNc3c(NC4CCCCC4)c(=O)c3=O)cc2)cc1	1.1	91.7	-12.7	1.1	-4.7	-8.2
CCOC(=O)c1cc(NC(=O)N(CC)CC)c(C)nc1C	0.9	-0.6	-1.4	1	-29.7	11.2
CCCC(C)NC(=O)c1nc(-c2ccccc2)n(-c2ccccc2)n1 (centres undefined)	0.1	-0.3	33.4	0.7	1.6	85.8*
CC1(C)CC(=O)C2=C(C1)N(Cc1ccco1)C(=O)C2(NC(=O)c1ccc(Cl)cc1Cl)C(F)(F)F (centres undefined)	0.9	/	82.9*	0.2	/	7.1
c1ccc2[nH]c(SCc3ccc(-c4nnco4)cc3)nc2c1	0.1	-2.9	99.4*	0	-6.1	94.7*
OC(CN1CCN(c2ccccn2)CC1)Cn1c2ccccc2c2ccccc21 (centres undefined)	0.5	/	57.4*	0.4	/	54.5*
CCOC(=O)c1c(-c2ccc(C)cc2)csc1NC(=O)CCN1CCOCC1	/	1.4	/	/	-7.0	/
O=C1c2ccccc2C(Nc2ccc(F)cc2F)N1CCN1CCOCC1 (centres undefined)	1.2	6.7	13.6	0.9	-6.6	-17.0
SMILES	CYP2C9 act	CD11b adhes enh	CYP2C19 inhib	CYP2C19 act	CD11b adhes inh	CYP2C9 inhib
Nc1nc(Cl)cc(Sc2ccc3ccccc3c2)n1	0.9	/	-2.8	1	/	11.7
COCCSc1ccccc1C(=O)NCc1ccco1	1.1	-3.1	24.1	0.8	-3.4	-10.2
Clc1ccccc1Cn1nnc2c(NCC3CC3)ncnc21	3.4*	-1.9	51.4*	0.5	-2.7	-239.0
COc1ccc(OC)c(C2=NOC(C(=O)Nc3cccnc3)C2)c1 (centres undefined)	2*	2.1	76.4*	0.2	9.7	-98.7
COc1cc(NC(=O)COC(=O)[C@@H]2CCCN2S(=O)(=O)c2ccc(Cl)cc2)cc(OC)c1OC	0.3	3.4	22.5	0.8	-8.5	71.9*
CCCSc1nnc(NC(=O)Nc2ccc(F)cc2)s1	0.7	-9.4	14.7	0.9	98.3	29.0
Cn1c(CNc2ccccc2)nc2ccccc21	0.7	-2.2	52.4*	0.5	13.1	33.7
Cc1cc(C)cc(-n2nnc(C(=O)NCc3ccccc3Cl)c2N)c1	2.8*	/	8.3	0.9	/	-175.5
COc1ccc(OC)c(NC(=O)C2CC(=O)N(c3ccc(Br)cc3)C2)c1 (centres undefined)	0.2	-0.9	86.5*	0.1	-30.8	84.1*
COC(=O)c1c(NC(=O)CCCC(=O)O)sc2c1CCC2	1.2	1.1	0.1	1	-14.5	-19.6
CC(=O)N1CCN=C1SCc1ccc(Br)cc1	0.4	9.9	53.8*	0.5	-2.4	62.1*
CCN(C(=O)[C@@H]1CCCN1C(=O)c1cccs1)c1nc2cc(Cl)ccc2s1	/	31.0	/	/	-2.7	/
Clc1ccccc1Cn1nnc2c(N3CCOCC3)nc(C3CC3)nc21	1.1	/	-3.8	1	/	-11.6
O=C(OCC(=O)N1CCCC1)c1ccccc1OCc1ccccc1	0.9	0.6	12.3	0.9	-21.6	11.4
COc1cccc(CNC2CCCC2)c1	1.1	-1.0	14.5	0.9	-4.9	-12.1
CCC(C)(C)n1nnnc1C(c1cccs1)N1CCc2ccccc21 (centres undefined)	0.5	-1.2	48.2	0.5	42.7	53.3*
O=C(Oc1c(Cl)cc(Cl)c2cccnc12)N1CCOCC1	1.1	5.4	-0.7	1	-3.3	-10.6
Cc1cc(Cl)c(S(=O)(=O)NC2CCCC2)cc1OCC(=O)NC1CCCCC1	0.6	0.3	52.2*	0.5	-25.2	44.4
Cc1ccc(NC(=O)CSc2n[nH]c(-c3ccncc3)n2)cc1	0.1	-0.8	61.5*	0.4	0.5	94.4*
CC(C)C(=O)NC(c1ccccc1Cl)c1c(O)ccc2ccccc12 (centres undefined)	0.9	-0.6	21.9	0.8	-1.7	12.0
c1nc(NCCN2CCOCC2)c2c3c(sc2n1)CCCCC3	0.6	0.7	47.3	0.5	4.9	44.0
Cc1cc(C(=O)CSc2nnc(-c3ccncc3)n2-c2ccccc2)c(C)n1C	0.7	-2.3	84.2*	0.2	-13.9	33.5
Cc1cccc(Oc2sc(C(=O)c3ccccc3)c(N)c2C#N)c1	0.5	/	60.9*	0.4	/	46.6
COc1ccc(-c2nc(N)n[nH]2)cc1OC	1	5.3	5.8	0.9	-9.0	-3.1
